# According to PubChem BioAssay:
# Results filed as inconclusive are left out. Active and inactive are the calls of the source. Unless noted, cut-off not given; nearly all actives show AC50 up to about 26 µM.
# Assays:
# [1] = viability loss in pontine glioma line – cell-based, SU-DIPG-XVII, MIPE5.0, CellTiter-Glo, qHTS, dose response (AID 1347060); settings: CellTiter-Glo ATP luminescence;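 on AC50: cells exposed to compound for 48 hours before viability readout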
# [2] = viability loss in pontine glioma line – cell-based, SU-DIPG-XIII, MIPE5.0, CellTiter-Glo, qHTS, dose response (AID 1347064; cut-off not given, nearly all actives have AC50 up to about 23 µM;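 on AC50: cells exposed to compound for 48 hours before the viability read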); settings: CellTiter-Glo ATP luminescence
# [3] = viability loss in pontine glioma line – cell-based, SU-DIPG-XXV, MIPE5.0, CellTiter-Glo, qHTS, dose response (AID 1347065); settings: CellTiter-Glo ATP luminescence;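 further: cells exposed to compound for 48 hours before ATP readout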
# [4] = JHH-DIPG-1 glioma cell viability, MIPE5.0 library, CellTiter-Glo luminescence, qHTS (AID 1347067); settings: JHH-DIPG-1 glioma viability, CellTiter-Glo ATP luminescence;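 further: cells exposed to compound for 48 hours before readout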
# [5] = growth inhibition of DIPG cells – cell-based, MIPE5.0 library, qHTS (AID 1347068; cut-off not given, nearly all actives have IC50 up to about 30 µM;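 on IC50: cells exposed to compound for 48 hours before viability readout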); settings: SU-DIPG-XXV viability
# [6] = MELAS cybrid and Rieske KO viability enhancers – cell-based, MELAS cybrids, Rieske KO mouse fibroblasts, CellTiter-Glo, primary screen (AID 1508586;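 active means mean z-score across replicates of 1.96 or higher in either the MELAS or the Rieske mutant cell line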;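 further: z relative to plate mean and SD of compound and empty wells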); settings: low glucose
# [7] = target: NAD(+) hydrolase SARM1 (Homo sapiens) (UniProt Q6SZW1); assay: blocking NAD cleavage by SARM1 SAM-TIR – cell lysate, NAD-Glo luminescence (AID 1508614;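 active means compound whose remaining NAD level is above about 45 nM, limit read from the data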); settings: SAM-TIR HEK293T lysate NADase, at 1 µM, stronger effect = higher value
# Sequence of NAD(+) hydrolase SARM1 (Homo sapiens) (Q6SZW1 whole entry, looked up): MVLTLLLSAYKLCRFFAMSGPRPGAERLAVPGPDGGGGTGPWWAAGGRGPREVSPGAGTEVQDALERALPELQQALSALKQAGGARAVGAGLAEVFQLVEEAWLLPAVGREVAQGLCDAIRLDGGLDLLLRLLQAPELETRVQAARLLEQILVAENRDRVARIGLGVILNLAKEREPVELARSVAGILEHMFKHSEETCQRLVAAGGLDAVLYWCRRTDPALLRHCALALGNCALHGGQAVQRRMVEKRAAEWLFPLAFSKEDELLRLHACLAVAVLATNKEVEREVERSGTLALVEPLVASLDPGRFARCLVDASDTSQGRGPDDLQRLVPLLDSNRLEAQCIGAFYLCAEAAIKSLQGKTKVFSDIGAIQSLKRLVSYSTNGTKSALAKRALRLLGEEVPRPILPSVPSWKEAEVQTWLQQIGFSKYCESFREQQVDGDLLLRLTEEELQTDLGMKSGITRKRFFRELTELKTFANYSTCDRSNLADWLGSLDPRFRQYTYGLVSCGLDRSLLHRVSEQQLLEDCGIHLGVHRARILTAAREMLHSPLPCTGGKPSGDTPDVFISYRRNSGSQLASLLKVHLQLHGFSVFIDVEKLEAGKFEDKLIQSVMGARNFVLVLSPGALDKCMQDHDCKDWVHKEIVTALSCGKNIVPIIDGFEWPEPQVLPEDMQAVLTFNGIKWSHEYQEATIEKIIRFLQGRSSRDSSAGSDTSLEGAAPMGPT
# [8] = viability loss in pontine glioma line – cell-based, JHH-DIPG-1, MIPE4.0, CellTiter-Glo, qHTS, dose response (AID 1347062; cut-off not given, nearly all actives have AC50 up to about 27 µM;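 on AC50: cells exposed to compound for two days before readout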); settings: JHH-DIPG-1 viability, CellTiter-Glo ATP luminescence
# [9] = viability loss in pontine glioma line – cell-based, SU-DIPG-IV, MIPE4.0, CellTiter-Glo, qHTS, dose response (AID 1347063; cut-off not given, nearly all actives have AC50 up to about 30 µM;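 further: compound exposure lasted 48 hours before the viability readout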); settings: CellTiter-Glo ATP luminescence
# [10] = growth inhibition of DIPG cells – cell-based, MIPE4.0 library, CellTiter-Glo luminescence, qHTS (AID 1347066; cut-off not given, nearly all actives have AC50 up to about 30 µM;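 further: cells exposed to compound for 48 hours before readout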); settings: SU-DIPG-VI viability, CellTiter-Glo ATP luminescence
# [11] = viability loss with induced miR-34 in A549 – imaging, A549 dox-inducible miR-34, nuclei and caspase counts, primary screen (AID 1347080;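 active means compounds whose cell count with miR-34 switched on is under 0.7 times the count with it off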); settings: A549 miR-34 inducible, Hoechst nuclei count, 48 h
# [12] = compounds altering HSF1 focus formation in cells – imaging, Selleck Cancer Library (AID 1347162; in the data active means plate-normalised HSF1 focus index below about 0.46); settings: human cells, HSF1 nuclear foci imaging, at 10 µM; SSMD: measured here: HSF1 foci SSMD mean; cell count: measured here: cell number; plate-normalised HSF1 focus index: stronger effect = lower value
# [13] = MELAS cybrid survival, CellTiter-Glo 48 h, stronger effect = higher value
# [14] = Rieske KO mouse fibroblast survival, CellTiter-Glo 72 h
# [15] = measured here: relative caspase fold change +Dox/-Dox
# [16] = measured here: total cells with miR-34 induction, stronger effect = lower value
# [17] = measured here: total cells without miR-34 induction
compound,measurement,setting,value
CN(C)c1cc2c(cc1Sc1nc3c(N)nccc3n1CCNCC(C)(C)C)OCO2,AC50,[1],0.59 µM (active)
same,AC50,[2],1.32 µM (active)
same,AC50,[3],0.661 µM (active)
same,AC50,[4],1.32 µM (active)
same,IC50,[5],2.95 µM (active)
Cc1[nH]ncc1-c1cc2nc([C@@H]3CC4CCN3CC4)[nH]c(=O)c2s1,AC50,[1],18.6 µM (active)
same,AC50,[3],16.6 µM (active)
same,AC50,[4],14.8 µM (active)
same,IC50,[5],23.5 µM (active)
C[C@@H]1O[C@@H](O[C@@H]2C=C3CC[C@@H]4[C@H](CC[C@]5(C)[C@@H](c6ccc(=O)oc6)CC[C@]45O)[C@@]3(C)CC2)[C@H](O)[C@H](O)[C@H]1O,AC50,[1],0.0148 µM (active)
same,AC50,[2],0.0166 µM (active)
same,AC50,[3],0.0186 µM (active)
same,AC50,[4],0.0118 µM (active)
same,z-score,[6]; [13],1.14 (inactive)
same,z-score,[6]; [14],-0.344
same,remaining NAD,[7],10 nM (inactive)
C/C1=C/C[C@@H](/C(C)=C/c2csc(C)n2)OC(=O)C[C@H](O)C(C)(C)C(=O)[C@H](C)[C@@H](O)[C@@H](C)CCC1,AC50,[1],0.00296 µM (active)
same,AC50,[3],0.00417 µM (active)
CCN1C[C@]2(OC(=O)c3ccccc3NC(C)=O)CC[C@H](OC)[C@@]34[C@@H]2C[C@@H]([C@@H]13)[C@@]1(O)C[C@H](OC)[C@H]2C[C@@H]4[C@]1(O)[C@H]2OC,outcome,[1],inactive
same,outcome,[8],inactive
same,outcome,[9],inactive
same,outcome,[2],inactive
same,outcome,[3],inactive
same,outcome,[10],inactive
same,outcome,[4],inactive
same,outcome,[5],inactive
Cn1c(CCCCCCC(=O)NO)nc2cc(N(CCCl)CCCl)ccc21,AC50,[1],9.34 µM (active)
same,AC50,[4],9.34 µM (active)
same,outcome,[5],inactive
c1ccc2c(CN3CCNCC3)cccc2c1,outcome,[1],inactive
same,outcome,[8],inactive
same,outcome,[2],inactive
same,outcome,[3],inactive
same,outcome,[10],inactive
same,outcome,[4],inactive
CC[C@H]1/C=C\C=C/C[C@@H](C)[C@H](O)[C@@](C)(O)C(=O)[C@@H](C)[C@H](O)[C@@H](C)C(=O)[C@@H](C)[C@H](O)[C@@H](C)/C=C/C(=O)O[C@@H]2[C@H](C)[C@H](CC1)O[C@]1(CC[C@H](C)[C@H](C[C@@H](C)O)O1)[C@H]2C,AC50,[1],10.5 µM (active)
same,AC50,[8],20.9 µM (active)
same,AC50,[9],10.5 µM (active)
same,AC50,[2],7.42 µM (active)
same,AC50,[3],0.00525 µM (active)
same,AC50,[10],6.62 µM (active)
same,AC50,[4],0.0661 µM (active)
O=c1[nH]c2ccc(Cl)cc2c(N[C@@H]2CN3CCC2CC3)c1-c1nc2ccccc2[nH]1,AC50,[1],2.63 µM (active)
same,AC50,[8],1.87 µM (active)
same,AC50,[9],1.66 µM (active)
same,AC50,[2],3.32 µM (active)
same,AC50,[3],3.72 µM (active)
same,AC50,[4],3.32 µM (active)
same,IC50,[5],8.33 µM (active)
CCOc1ccccc1-n1c(C(C)N2CCN(C(=O)COc3ccc(Cl)cc3)CC2)nc2ccccc2c1=O (stereo not drawn),AC50,[1],16.6 µM (active)
same,AC50,[3],18.6 µM (active)
same,IC50,[5],18.6 µM (active)
same,fold change,"[11]; stronger effect = lower value, cell number ratio, induced over uninduced",0.777 (inactive)
same,fold change,[11]; [15],0.61
same,cell count,[11]; [16],5130
same,cell count,[11]; [17],6610
same,z-score,[6]; [13],1.76 (inactive)
same,z-score,[6]; [14],1.03
O=C(CBr)N1CC([N+](=O)[O-])([N+](=O)[O-])C1,outcome,[1],inactive
same,outcome,[3],inactive
same,outcome,[5],inactive
CC(=O)Nc1ccc(OC[C@](C)(O)C(=O)Nc2ccc([N+](=O)[O-])c(C(F)(F)F)c2)cc1,outcome,[1],inactive
same,outcome,[8],inactive
same,outcome,[2],inactive
same,outcome,[3],inactive
same,outcome,[10],inactive
same,outcome,[4],inactive
same,outcome,[5],inactive
same,fold change,[11]; stronger effect = lower value,0.963 (inactive)
same,fold change,[11]; [15],0.857
same,cell count,[11]; [16],7800
same,cell count,[11]; [17],8100
same,SSMD,[12],0.174
same,cell count,[12],7020
same,plate-normalised HSF1 focus index,[12],1.01 (inactive)
same,z-score,[6]; [13],-0.592 (inactive)
same,z-score,[6]; [14],0.733
COc1cc2c(cc1F)C(c1ccccc1Cl)=Nc1c(n[nH]c1C)N2,AC50,[1],5.25 µM (active)
same,AC50,[3],13.2 µM (active)
same,AC50,[4],14.8 µM (active)
same,outcome,[5],inactive
COc1cc(C)[nH]c(=O)c1CNC(=O)c1c(C)n([C@H](C)C2CCN(CC(F)(F)F)CC2)c2ccccc12,outcome,[1],inactive
same,outcome,[3],inactive
same,outcome,[4],inactive
COc1cc(C)[nH]c(=O)c1CNC(=O)c1c(C)n([C@H](C)C2CCOCC2)c2ccccc12,outcome,[1],inactive
same,outcome,[2],inactive
same,outcome,[3],inactive
same,outcome,[4],inactive
